# Assays:
# FER = conditions: compound concentrations:3nM, 10nM, 30nM, 100nM, 300nM, 1000nM, 3000nM, 30000nM,R2:0.99765697857562097,slope:1.03588430141815,EC50 Standard Error, by the legend:Standard error of the EC50 estimation as provided by the drc package.
# FLT3 = conditions: compound concentrations:3nM, 10nM, 30nM, 100nM, 300nM, 1000nM, 3000nM, 30000nM,R2:0.96575906270431899,slope:1.4210084972678201,EC50 Standard Error, by the legend:Standard error of the EC50 estimation as provided by the drc package.
# FLT4 = conditions: compound concentrations:3nM, 10nM, 30nM, 100nM, 300nM, 1000nM, 3000nM, 30000nM,R2:0.97672359479992199,slope:1.0836870062150401,EC50 Standard Error, by the legend:Standard error of the EC50 estimation as provided by the drc package.
# INCENP = conditions: compound concentrations:3nM, 10nM, 30nM, 100nM, 300nM, 1000nM, 3000nM, 30000nM,R2:0.98280014886482903,slope:1.1847745210473,EC50 Standard Error, by the legend:Standard error of the EC50 estimation as provided by the drc package.
# IRAK4 = conditions: compound concentrations:3nM, 10nM, 30nM, 100nM, 300nM, 1000nM, 3000nM, 30000nM,R2:0.93116388715812703,slope:1.4824347437463801,EC50 Standard Error, by the legend:Standard error of the EC50 estimation as provided by the drc package.
# MAP3K11 = conditions: compound concentrations:3nM, 10nM, 30nM, 100nM, 300nM, 1000nM, 3000nM, 30000nM,R2:0.99429213742215306,slope:0.76505348781975802,EC50 Standard Error, by the legend:Standard error of the EC50 estimation as provided by the drc package.
# MAP4K2 = conditions: compound concentrations:3nM, 10nM, 30nM, 100nM, 300nM, 1000nM, 3000nM, 30000nM,R2:0.97693743702181501,slope:1.5044165115380901,EC50 Standard Error, by the legend:Standard error of the EC50 estimation as provided by the drc package.
# MARK2 = conditions: compound concentrations:3nM, 10nM, 30nM, 100nM, 300nM, 1000nM, 3000nM, 30000nM,R2:0.98471401601648001,slope:1.6013857186590299,EC50 Standard Error, by the legend:Standard error of the EC50 estimation as provided by the drc package.
# MARK3 = conditions: compound concentrations:3nM, 10nM, 30nM, 100nM, 300nM, 1000nM, 3000nM, 30000nM,R2:0.98601648224136496,slope:1.5139039229536799,EC50 Standard Error, by the legend:Standard error of the EC50 estimation as provided by the drc package.
# MARK4 = conditions: compound concentrations:3nM, 10nM, 30nM, 100nM, 300nM, 1000nM, 3000nM, 30000nM,R2:0.98999073963654005,slope:9.1146195696381707,EC50 Standard Error, by the legend:Standard error of the EC50 estimation as provided by the drc package.
# NEK1 = conditions: compound concentrations:3nM, 10nM, 30nM, 100nM, 300nM, 1000nM, 3000nM, 30000nM,R2:0.97961263644427599,slope:0.99029629152452003,EC50 Standard Error, by the legend:Standard error of the EC50 estimation as provided by the drc package.
# NUAK1 = conditions: compound concentrations:3nM, 10nM, 30nM, 100nM, 300nM, 1000nM, 3000nM, 30000nM,R2:0.91267183430565202,slope:2.53834648929845,EC50 Standard Error, by the legend:Standard error of the EC50 estimation as provided by the drc package.
# PAK4 = conditions: compound concentrations:3nM, 10nM, 30nM, 100nM, 300nM, 1000nM, 3000nM, 30000nM,R2:0.99818475591728295,slope:0.99089042450123299,EC50 Standard Error, by the legend:Standard error of the EC50 estimation as provided by the drc package.
# PDPK1;PDPK2P = conditions: compound concentrations:3nM, 10nM, 30nM, 100nM, 300nM, 1000nM, 3000nM, 30000nM,R2:0.91971580292243504,slope:1.29280126727837,EC50 Standard Error, by the legend:Standard error of the EC50 estimation as provided by the drc package.
# PHKG2 = conditions: compound concentrations:3nM, 10nM, 30nM, 100nM, 300nM, 1000nM, 3000nM, 30000nM,R2:0.987331752692992,slope:1.79353666450797,EC50 Standard Error, by the legend:Standard error of the EC50 estimation as provided by the drc package.
# PLK4 = conditions: compound concentrations:3nM, 10nM, 30nM, 100nM, 300nM, 1000nM, 3000nM, 30000nM,R2:0.98129496676024397,slope:1.0145275307596699,EC50 Standard Error, by the legend:Standard error of the EC50 estimation as provided by the drc package.
# PRKD2 = conditions: compound concentrations:3nM, 10nM, 30nM, 100nM, 300nM, 1000nM, 3000nM, 30000nM,R2:0.99348954984815097,slope:2.8520769192550901,EC50 Standard Error, by the legend:Standard error of the EC50 estimation as provided by the drc package.
# PRKD3 = conditions: compound concentrations:3nM, 10nM, 30nM, 100nM, 300nM, 1000nM, 3000nM, 30000nM,R2:0.98624890214185301,slope:1.3007514421669799,EC50 Standard Error, by the legend:Standard error of the EC50 estimation as provided by the drc package.
# Q6ZSR9 = Q6ZSR9 (human, UniProt Q6ZSR9); conditions: compound concentrations:3nM, 10nM, 30nM, 100nM, 300nM, 1000nM, 3000nM, 30000nM,R2:0.98031780619019204,slope:1.5136598557560801,EC50 Standard Error, by the legend:Standard error of the EC50 estimation as provided by the drc package.
# RET = conditions: compound concentrations:3nM, 10nM, 30nM, 100nM, 300nM, 1000nM, 3000nM, 30000nM,R2:0.99332600963227702,slope:0.91132357301438205,EC50 Standard Error, by the legend:Standard error of the EC50 estimation as provided by the drc package.
# Q6ZSR9, sequence (Q6ZSR9 whole entry, looked up): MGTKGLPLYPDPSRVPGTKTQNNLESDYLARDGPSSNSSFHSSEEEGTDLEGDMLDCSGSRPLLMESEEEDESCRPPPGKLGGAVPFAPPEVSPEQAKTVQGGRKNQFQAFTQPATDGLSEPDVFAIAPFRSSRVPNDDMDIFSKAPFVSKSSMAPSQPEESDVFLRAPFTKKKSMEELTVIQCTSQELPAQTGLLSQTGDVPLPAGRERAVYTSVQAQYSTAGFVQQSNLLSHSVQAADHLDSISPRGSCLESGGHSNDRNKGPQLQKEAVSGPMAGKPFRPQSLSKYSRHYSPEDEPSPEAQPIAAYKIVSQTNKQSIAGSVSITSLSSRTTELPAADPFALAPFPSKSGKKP
substance,measurement,setting,value
TAK659,EC50,FER,316 nM
same,Kd,FER; read-out: apparent Kd,202 nM
same,EC50,FLT3,507 nM
same,Kd,FLT3; read-out: apparent Kd,313 nM
same,EC50,FLT4,564 nM
same,Kd,FLT4; read-out: apparent Kd,308 nM
same,EC50,INCENP,150 nM
same,Kd,INCENP; read-out: apparent Kd,150 nM
same,EC50,IRAK4,718 nM
same,Kd,IRAK4; read-out: apparent Kd,675 nM
same,EC50,MAP3K11,9090 nM
same,Kd,MAP3K11; read-out: apparent Kd,7190 nM
same,EC50,MAP4K2,595 nM
same,Kd,MAP4K2; read-out: apparent Kd,459 nM
same,EC50,MARK2,837 nM
same,Kd,MARK2; read-out: apparent Kd,762 nM
same,EC50,MARK3,680 nM
same,Kd,MARK3; read-out: apparent Kd,670 nM
same,EC50,MARK4,1050 nM
same,Kd,MARK4; read-out: apparent Kd,1050 nM
same,EC50,NEK1,589 nM
same,Kd,NEK1; read-out: apparent Kd,529 nM
same,EC50,NUAK1,1020 nM
same,Kd,NUAK1; read-out: apparent Kd,312 nM
same,EC50,PAK4,336 nM
same,Kd,PAK4; read-out: apparent Kd,276 nM
same,EC50,PDPK1;PDPK2P,639 nM
same,Kd,PDPK1;PDPK2P; read-out: apparent Kd,639 nM
same,EC50,PHKG2,201 nM
same,Kd,PHKG2; read-out: apparent Kd,201 nM
same,EC50,PLK4,148 nM
same,Kd,PLK4; read-out: apparent Kd,77.2 nM
same,EC50,PRKD2,1010 nM
same,Kd,PRKD2; read-out: apparent Kd,895 nM
same,EC50,PRKD3,1410 nM
same,Kd,PRKD3; read-out: apparent Kd,1180 nM
same,EC50,Q6ZSR9,566 nM
same,Kd,Q6ZSR9; read-out: apparent Kd,493 nM
same,EC50,RET,22.7 nM
same,Kd,RET; read-out: apparent Kd,12.1 nM

# Source: PMC11062922 (Nature Chemical Biology, 2023)
